High-throughput results as filed in PubChem.
p53ts 32C kill = kills p53ts cells at the permissive temperature | H1299-p53A138V at 32C, ATP luminescence viability, 24 h | Potency, µM (highest dose often 46.1 µM), inactives show top-dose activity change, negative = cytotoxicity, usual class: cytotoxic | 130,000 compounds, 0.93% hits;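 also: 0% = DMSO and -100% = full killing by reference compound; nearly all actives have a fitted effect of over 55% in size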
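H1299-p53 A138V cells (temperature-sensitive p53) exposed 24 h to up to 46 uM compound at 32C, where p53 is wild-type in conformation. Viability read as ATP luminescence and normalised to DMSO and 100 uM tamoxifen. AC50 fitted with the Hill equation.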
Luciferase inh = blocks Photinus pyralis firefly luciferase activity | AID 411 | P08659 | purified firefly luciferase, luminescence, 8 min | Potency, µM (titrated, usually from 57.1 µM), for the others: top-dose activity change, negative = inhibition, hits mostly inhibitors | 72,000 compounds, 2.2% hits; also: nearly all actives have a fitted effect of over 40% in size
Target sequence (P08659 whole entry, looked up): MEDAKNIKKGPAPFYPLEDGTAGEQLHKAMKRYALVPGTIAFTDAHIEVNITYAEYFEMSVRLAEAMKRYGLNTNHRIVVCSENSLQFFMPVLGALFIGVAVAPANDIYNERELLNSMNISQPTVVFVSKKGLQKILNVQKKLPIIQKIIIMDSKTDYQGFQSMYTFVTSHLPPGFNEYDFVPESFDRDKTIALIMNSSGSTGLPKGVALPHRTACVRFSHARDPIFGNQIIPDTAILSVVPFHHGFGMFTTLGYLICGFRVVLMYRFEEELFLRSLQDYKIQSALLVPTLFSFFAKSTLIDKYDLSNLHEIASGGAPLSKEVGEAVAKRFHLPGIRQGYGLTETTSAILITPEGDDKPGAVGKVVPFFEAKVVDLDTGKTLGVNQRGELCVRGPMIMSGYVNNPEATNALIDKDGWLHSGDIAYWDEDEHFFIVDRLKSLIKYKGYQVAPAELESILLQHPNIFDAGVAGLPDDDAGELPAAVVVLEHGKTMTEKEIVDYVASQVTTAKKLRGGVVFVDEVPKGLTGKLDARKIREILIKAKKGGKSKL
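qHTS concentration-response profiling: light output of P. pyralis luciferase with luciferin and 10 uM ATP, imidazole buffer pH 7.2. Read by luminescence after 8-min room-temperature incubation.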
p53ts 39C kill = cytotoxicity in p53ts cells at nonpermissive temperature; H1299-p53A138V viability at 39C, ATP luminescence, 24 h; Potency, µM (doses to about 46.1 µM), without a hit: at the highest dose activity change, negative = cell killing, actives largely listed as cytotoxic; 130,000 compounds, 1.5% hits; also: nearly all actives have a fitted effect of over 55% in size
An asterisk follows results filed as active; ? = inconclusive; . = no result given; [ ] = another dose, or the depositor's remark. Hits are enriched below; roughly 2.5% of the tested compounds scored in any of these assays. Calls follow the shape of the dose curve; as a rule, active = well fitted curve in the direction sought with a large enough effect; inconclusive = small, poorly fitted or top-dose-only effect, or another doubt; inactive = no such curve, though single readings can be large; an effect the other way counts as inactive or inconclusive. Unless noted, % is scaled to controls: 0 for no effect and ±100 for the full control effect; potency is read from the fitted curve at half-maximal effect.

SMILES	p53ts 32C kill	Luciferase inh	p53ts 39C kill
CCOC(=O)c1cnc(-c2ccccc2)nc1N	?	20µM*	?
CCN(CC)c1ccc2c(Cl)c(Br)c(=O)oc2c1	12.6µM*	-2.5%	?
Oc1cccc(/C=N/c2c(-c3ccco3)nc3ccccn23)c1	?	.	12.6µM*
O=C(COc1ccccc1Cl)Nc1ccc(Cl)cn1	12.6µM*	15.8µM*	15.8µM*
N[C@H](CS(=O)O)C(=O)O	.	-0.4%	.
COc1ccc(O[C@H]2C=C[C@@H](c3ccccc3)O[C@H]2CO/N=C2/c3cc(OC)ccc3O[C@@H](c3cccc(OC)c3)[C@H]2O)cc1	-0.3%[9.22 µM]	0.3%[11.4 µM]	-1.9%[9.22 µM]
CCCc1nn2c(=O)cc(COC(=O)c3ccccc3NC(=O)c3ccc(OCC)cc3)nc2s1	-11.3%	.	10µM*
Cc1cc(S(=O)(=O)Nc2ccccc2C(=O)O)ccc1F	2.0%	.	-3.0%
c1ccc(-c2cn3nc(-c4ccccc4)sc3n2)cc1	1µM*	0.126µM*	?
Cn1cc(-c2nc3ccccc3[nH]2)c2ccccc21	-22.8%	12.6µM*	-25.2%
O=C(Nc1nsc(-c2ccccc2)n1)c1cccs1	3.98µM*	5.01µM*	5.01µM*
Cc1c2ccccc2c(CSC(=N)N)c2ccccc12	?	4.3%[11.4 µM]	?
Cc1nc2ccc(S(=O)(=O)NC(C(=O)N3CCN(c4cccc(Cl)c4)CC3)C(C)C)cc2s1 (stereo not drawn)	0.5%	.	3.2%
COc1cccc(OC(=O)CSc2nnc(-c3ccccc3OC)o2)c1	1.4%	.	-3.3%
CCc1ccc(NC(=O)CSC2=Nc3ccccc3C3=NC(CCC(=O)NCc4ccco4)C(=O)N23)cc1 (stereo not drawn)	10.2%	.	-23.3%
CCCn1c(C)nc2c(N(C)CCN(C)C)nc(C)nc21	-5.5%	.	-1.6%
C(=N\n1cnnc1)/c1cn(-c2cccs2)nc1-c1ccccc1	?	25.1µM*	-23.6%
CC(=O)n1nc(-c2ccco2)nc1SCc1ccccc1	12.6µM*	-17.5%	?
COc1ccc(-c2cc(C(=O)Nc3ccc(C)cc3)no2)cc1	-0.3%	4.7%	-11.6%
C[C@@H](c1ccccc1)N1C(=O)[C@H]2[C@H]3[C@H](O)[C@H](O)C/C(=N/OCc4ccccc4)[C@@H]3CC[C@@H]2C1=O	4.7%[9.22 µM]	1.4%[11.4 µM]	-1.5%[9.22 µM]
Cc1nn(-c2nc3ccccc3s2)c(C)c1Oc1ccccc1O	12.6µM*	?	?
CCN1CCN(c2csc3ccc(C)cc3c2=O)CC1	-23.0%	.	?
Oc1ccc(Nc2nc(-c3ccc(Cl)cc3)cs2)cc1	-1.1%	.	9.2%
O=C(Nc1ccc(N2CCN(C(=O)c3ccco3)CC2)c(Cl)c1)c1cc2ccccc2o1	12.6µM*	-3.5%	?
CS(=O)(=O)N1CCc2cc(C(=O)OCC(=O)c3ccccc3)ccc21	-18.2%	12.6µM*	-5.2%
SMILES	p53ts 32C kill	Luciferase inh	p53ts 39C kill
CN1[C@@H]2CC(OC(=O)[C@@H](CO)c3ccccc3)C[C@H]1[C@H]1O[C@H]12 (stereo partly drawn)	.	2.2%	.
Cc1nn(-c2ccccn2)c(C)c1Oc1ccccc1O	6.4%	-6.1%	2.6%
O=C(Nc1nc2n(n1)C(c1ccc(F)cc1)C=C(c1ccccc1)N2)c1ccco1 (stereo not drawn)	-5.3%	.	-10.5%
CCN(CC)c1ccc2c(c1)C(=O)N(C)C2=O	6.4%	-9.4%	4.8%
Nc1cccc(-c2nc3ccccc3[nH]2)c1	?	12.6µM*	?
OC(CN1CCNCC1)Cn1c2ccc(Br)cc2c2cc(Br)ccc21 (stereo not drawn)	?	.	12.6µM*
O=C(COC(=O)C1CCC1)NCc1ccccc1Cl	-2.7%	15.8µM*	2.2%
OC[C@H]1O[C@@H](n2cnc3cncnc32)[C@H](O)[C@@H]1O	?	.	10µM*
COc1ccc(OCC2c3cc(OC)c(OC)cc3CCN2C(=O)COc2ccc(Cl)cc2Cl)cc1 (stereo not drawn)	0.5%	.	?
CCOc1ccc(NC(=O)CSc2nnc3scc(-c4ccc(Cl)cc4)n23)cc1	-23.8%	.	-5.0%
CCCCCSc1nc2sc3c(c2c(=O)n1-c1ccc(OC)cc1)CCN(C(C)=O)C3	?	.	12.6µM*
OC[C@@H]1O[C@@H](N2CCN([C@@H]3O[C@@H](CO)[C@@H](O)[C@H](O)[C@H]3O)CC2)[C@@H](O)[C@H](O)[C@H]1O	8.0%[9.22 µM]	2.2%[11.4 µM]	16.4%[9.22 µM]
COc1cccc(OCc2nc3ccccc3[nH]2)c1	15.8µM*	12.6µM*	?
FC(F)(F)c1ccccc1-c1nccc(-n2ccnc2)n1	1.6%	-0.5%[2.29 µM]	-2.5%
CN(C)c1ccc(-c2noc(-c3ccccc3O)n2)cc1	?	1µM*	?
CC(=O)CSCc1ccccn1	6.0%[9.22 µM]	0.2%[11.4 µM]	6.9%[9.22 µM]
Cc1ccc(-n2ncc(C(=O)NCc3ccccc3C)c2-n2cccc2)cc1	12.6%	.	-7.5%
O=C(Nc1ccc2oc(-c3cc(Br)ccc3Cl)nc2c1)c1ccc2ccccc2c1	?	.	12.6µM*
CC(=O)Nc1cccc(-c2csc(NCc3ccco3)n2)c1	3.4%	-17.8%	-6.8%
CCn1nc(C(=O)OCC(=O)c2cc(C)n(Cc3cccs3)c2C)c2ccccc2c1=O	?	-17.4%	?
Cc1cccc(Oc2nc3c(C)cccn3c(=O)c2/C=C(\C#N)c2nc3ccccc3[nH]2)c1	-5.4%	.	24.6%
O=C(N/N=C1/C[C@@H](O)[C@@H](O)[C@@H]2[C@@H]3C(=O)N(c4cccc(Oc5ccccc5)c4)C(=O)[C@H]3CC[C@H]12)OCc1ccccc1	-1.5%[9.22 µM]	0.2%[11.4 µM]	5.9%[9.22 µM]
COCCn1c(=O)c(-c2cccs2)nc2cnc(N(C)C)nc21	2.6%	-0.5%[11.4 µM]	-4.9%
COC(=O)[C@H](C)NC(=O)C/C=C\[C@@H](C)CO	6.2%[9.22 µM]	1.3%[11.4 µM]	10.3%[9.22 µM]
CC(C)=CC(=O)Nc1ccc(Br)cc1	-24.2%	20µM*	-15.1%
SMILES	p53ts 32C kill	Luciferase inh	p53ts 39C kill
COc1cc(-c2cc3n(C)c(C)c(CCC(=O)O)c(=O)n3n2)cc(OC)c1OC	4.8%	.	21.1%
COc1cc(C2Oc3nc(SC)nnc3-c3ccccc3N2C(C)=O)cc(Cl)c1OC (stereo not drawn)	-3.8%	.	-4.3%
CCCC(=O)N1CCN(c2ccc(NC(=O)c3cc4ccccc4o3)cc2Cl)CC1	?	-10.1%	15.8µM*
C[C@@]12CCC(=O)C=C1CC[C@@H]1[C@@H]2[C@H](O)C[C@]2(C)[C@@H]1CC[C@]2(O)C(=O)CO	.	0.2%[25.5 µM]	.
CCOc1ccc(NC(=O)Cn2nnc(C(=O)Nc3ccc(OCC)cc3)c2N)cc1	?	.	-25.9%
CC/C=C/C#N	14.5%[1.84 µM]	.	-2.2%
CSCCC=O	9.4%[1.84 µM]	.	0.7%
C[C@](O)(c1ccccc1)c1nccc2ccccc12	-10.8%[9.22 µM]	-0.5%[11.4 µM]	8.3%[9.22 µM]
CCCc1nn2c(=O)cc(COC(=O)c3ccccc3NC(=O)c3cccs3)nc2s1	10.6%	.	-0.1%
Cc1ccc(S(=O)(=O)N(CC(=O)Nc2ccc(F)cc2F)Cc2ccc(F)cc2)cc1	-4.1%	.	14.4%
O=C1CN(C(=O)COC(=O)CCC(=O)c2ccc3c(c2)OCCO3)c2ccccc2N1	-2.7%	20µM*	-2.0%
Cc1cc(C)cc(Oc2coc3cc(OCC(=O)NC4CCCCC4)ccc3c2=O)c1	4.0%	.	24.4%
COC(=O)Cc1c(C)c2ccc(OCC(C)=O)c(C)c2oc1=O	?	-2.3%	?
